In the supplement of paper PMC11732987, “Enantioselective OTUD7B fragment discovery through chemoproteomics screening and high-throughput optimisation” (Communications Chemistry, 2025):

How the values were obtained:
Assay in all cases: log2 ratio of Biotin-Ahx-Ub-VS probe labelling (fragment/DMSO); higher = less target engagement (more negative = stronger competition), active = hit call of the paper (q ≤ 0.05, log2 ratio ≤ -1)
Conditions in all cases: compound concentration: 200 uM; treatment time: 3 h
[1] = target: T1, USP19 (UniProt O94966)
T1 sequence (whole entry): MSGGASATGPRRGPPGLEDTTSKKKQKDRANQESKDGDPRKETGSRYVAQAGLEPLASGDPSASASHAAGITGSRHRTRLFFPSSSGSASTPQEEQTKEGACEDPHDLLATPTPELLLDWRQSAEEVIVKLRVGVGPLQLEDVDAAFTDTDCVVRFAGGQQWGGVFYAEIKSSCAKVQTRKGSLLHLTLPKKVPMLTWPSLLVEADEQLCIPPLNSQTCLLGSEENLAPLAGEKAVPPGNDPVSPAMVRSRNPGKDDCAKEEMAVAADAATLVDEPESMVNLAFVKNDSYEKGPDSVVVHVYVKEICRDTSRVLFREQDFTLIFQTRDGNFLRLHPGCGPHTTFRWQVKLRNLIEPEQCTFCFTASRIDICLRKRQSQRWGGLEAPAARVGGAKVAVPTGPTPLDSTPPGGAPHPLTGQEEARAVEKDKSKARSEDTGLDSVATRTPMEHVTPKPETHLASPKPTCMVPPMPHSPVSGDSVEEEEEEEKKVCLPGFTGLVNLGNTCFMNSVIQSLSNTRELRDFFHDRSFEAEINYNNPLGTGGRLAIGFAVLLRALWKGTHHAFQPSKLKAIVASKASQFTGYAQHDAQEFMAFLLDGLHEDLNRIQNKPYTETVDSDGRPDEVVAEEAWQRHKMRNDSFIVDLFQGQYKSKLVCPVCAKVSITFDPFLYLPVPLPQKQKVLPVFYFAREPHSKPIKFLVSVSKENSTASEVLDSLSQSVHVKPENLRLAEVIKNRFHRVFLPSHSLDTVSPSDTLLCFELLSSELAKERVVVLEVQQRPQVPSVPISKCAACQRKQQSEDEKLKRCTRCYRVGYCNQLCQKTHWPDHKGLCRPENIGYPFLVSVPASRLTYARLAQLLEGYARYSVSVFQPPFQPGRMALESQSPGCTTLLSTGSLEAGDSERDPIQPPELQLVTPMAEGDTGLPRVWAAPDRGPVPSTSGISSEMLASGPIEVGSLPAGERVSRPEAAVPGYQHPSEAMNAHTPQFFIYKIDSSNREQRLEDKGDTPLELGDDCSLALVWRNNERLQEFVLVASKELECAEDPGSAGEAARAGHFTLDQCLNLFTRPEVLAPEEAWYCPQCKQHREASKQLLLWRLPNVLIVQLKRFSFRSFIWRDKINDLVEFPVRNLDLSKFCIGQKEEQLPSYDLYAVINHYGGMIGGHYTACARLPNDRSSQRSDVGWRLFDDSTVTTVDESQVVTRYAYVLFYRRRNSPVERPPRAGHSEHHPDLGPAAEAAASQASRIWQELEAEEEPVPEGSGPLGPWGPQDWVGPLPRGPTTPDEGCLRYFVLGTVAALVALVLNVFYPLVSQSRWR
How it was run: (§1)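 HEK293T lysate (495 µg per sample, in Tris/CHAPS/IGEPAL buffer with protease inhibitors) was exposed in triplicate for 3 h to fragment at 200 µM or to vehicle, then to Biotin-Ahx-Ub-VS at 0.5 µM final for 1 h. Labelled DUBs were enriched on NeutrAvidin, digested with LysC and trypsin, and analysed by diaPASEF LC-MS/MS. Spectronaut label-free quantities were normalised to the global median, and values are average log2 ratios of fragment over vehicle from an unpaired t-test. Only proteins with ≥2 unique peptides were used.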

[2] = target: T2, USP22 (UniProt Q9UPT9)
T2 sequence (whole entry): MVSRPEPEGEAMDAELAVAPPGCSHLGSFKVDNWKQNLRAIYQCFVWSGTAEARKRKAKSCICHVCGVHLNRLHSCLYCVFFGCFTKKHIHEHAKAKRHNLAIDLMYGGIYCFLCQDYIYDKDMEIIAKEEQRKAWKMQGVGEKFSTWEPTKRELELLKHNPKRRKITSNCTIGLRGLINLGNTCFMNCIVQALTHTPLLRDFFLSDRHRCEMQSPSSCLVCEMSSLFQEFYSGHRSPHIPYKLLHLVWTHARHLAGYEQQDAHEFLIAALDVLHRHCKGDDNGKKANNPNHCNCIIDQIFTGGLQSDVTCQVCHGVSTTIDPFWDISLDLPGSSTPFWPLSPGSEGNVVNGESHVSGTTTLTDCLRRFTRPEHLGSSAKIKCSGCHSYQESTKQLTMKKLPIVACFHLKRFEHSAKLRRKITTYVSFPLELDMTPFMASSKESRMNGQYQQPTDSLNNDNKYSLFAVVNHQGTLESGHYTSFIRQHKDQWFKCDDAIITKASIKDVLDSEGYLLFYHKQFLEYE
How it was run: as §1

[3] = target: USP24 (UniProt Q9UPU5)
How it was run: as §1

[4] = target: T3, USP25 (UniProt Q9UHP3)
T3 sequence (whole entry): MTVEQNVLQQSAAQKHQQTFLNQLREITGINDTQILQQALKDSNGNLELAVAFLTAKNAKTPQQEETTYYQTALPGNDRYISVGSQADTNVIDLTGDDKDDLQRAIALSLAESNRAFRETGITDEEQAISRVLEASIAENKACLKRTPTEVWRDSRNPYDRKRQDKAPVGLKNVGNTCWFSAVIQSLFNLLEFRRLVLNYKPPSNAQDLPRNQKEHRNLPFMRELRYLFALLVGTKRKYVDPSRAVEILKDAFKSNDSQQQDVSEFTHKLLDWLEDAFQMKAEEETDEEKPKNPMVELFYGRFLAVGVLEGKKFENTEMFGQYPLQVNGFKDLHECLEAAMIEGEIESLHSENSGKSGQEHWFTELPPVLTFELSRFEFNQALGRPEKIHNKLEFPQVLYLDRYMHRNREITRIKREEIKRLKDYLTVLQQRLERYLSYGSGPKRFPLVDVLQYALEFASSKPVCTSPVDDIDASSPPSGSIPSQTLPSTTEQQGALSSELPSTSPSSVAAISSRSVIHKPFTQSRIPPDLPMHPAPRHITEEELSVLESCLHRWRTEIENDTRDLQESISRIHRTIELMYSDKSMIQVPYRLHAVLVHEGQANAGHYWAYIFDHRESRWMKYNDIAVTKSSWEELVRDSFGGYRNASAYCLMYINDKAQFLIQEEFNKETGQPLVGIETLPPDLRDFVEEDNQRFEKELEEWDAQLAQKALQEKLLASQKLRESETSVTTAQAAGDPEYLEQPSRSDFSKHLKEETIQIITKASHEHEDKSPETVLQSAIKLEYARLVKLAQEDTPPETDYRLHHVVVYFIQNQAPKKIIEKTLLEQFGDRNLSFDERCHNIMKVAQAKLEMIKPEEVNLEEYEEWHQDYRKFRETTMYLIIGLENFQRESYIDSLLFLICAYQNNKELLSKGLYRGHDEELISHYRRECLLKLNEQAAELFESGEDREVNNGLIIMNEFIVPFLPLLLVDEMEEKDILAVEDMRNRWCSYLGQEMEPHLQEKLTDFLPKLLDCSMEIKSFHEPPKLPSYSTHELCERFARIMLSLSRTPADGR
How it was run: as §1

[5] = target: T4, USP28 (UniProt Q96RU2)
T4 sequence (whole entry): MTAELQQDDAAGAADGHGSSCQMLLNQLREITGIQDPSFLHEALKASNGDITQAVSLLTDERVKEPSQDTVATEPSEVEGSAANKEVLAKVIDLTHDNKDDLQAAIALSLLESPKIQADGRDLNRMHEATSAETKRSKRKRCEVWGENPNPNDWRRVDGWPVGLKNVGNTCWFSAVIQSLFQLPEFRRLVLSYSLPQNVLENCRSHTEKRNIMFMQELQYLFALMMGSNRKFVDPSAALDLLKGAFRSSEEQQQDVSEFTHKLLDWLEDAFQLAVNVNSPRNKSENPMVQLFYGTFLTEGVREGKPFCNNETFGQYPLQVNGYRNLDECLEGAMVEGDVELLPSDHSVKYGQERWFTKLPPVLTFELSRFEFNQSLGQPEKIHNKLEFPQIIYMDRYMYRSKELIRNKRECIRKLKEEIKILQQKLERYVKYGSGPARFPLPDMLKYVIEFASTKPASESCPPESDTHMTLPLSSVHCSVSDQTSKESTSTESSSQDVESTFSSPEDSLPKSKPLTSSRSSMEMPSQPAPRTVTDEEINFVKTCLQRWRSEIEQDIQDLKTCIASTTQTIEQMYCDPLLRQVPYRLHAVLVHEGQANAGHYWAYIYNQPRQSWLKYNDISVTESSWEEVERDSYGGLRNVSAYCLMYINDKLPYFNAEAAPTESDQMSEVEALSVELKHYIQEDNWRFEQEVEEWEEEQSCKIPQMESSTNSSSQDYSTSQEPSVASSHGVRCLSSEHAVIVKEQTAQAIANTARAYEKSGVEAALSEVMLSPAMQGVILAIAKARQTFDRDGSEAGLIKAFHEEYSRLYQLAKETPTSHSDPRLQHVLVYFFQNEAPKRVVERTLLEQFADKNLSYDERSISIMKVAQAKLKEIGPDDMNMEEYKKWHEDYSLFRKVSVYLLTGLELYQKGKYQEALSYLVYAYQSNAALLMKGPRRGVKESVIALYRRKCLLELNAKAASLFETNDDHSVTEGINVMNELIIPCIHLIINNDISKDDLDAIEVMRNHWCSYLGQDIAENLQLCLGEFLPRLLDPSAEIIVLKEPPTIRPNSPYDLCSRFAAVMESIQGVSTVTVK
How it was run: as §1

Measured: log2 ratio of Biotin-Ahx-Ub-VS probe labelling

Chain of USP24 (Q9UPU5 whole entry): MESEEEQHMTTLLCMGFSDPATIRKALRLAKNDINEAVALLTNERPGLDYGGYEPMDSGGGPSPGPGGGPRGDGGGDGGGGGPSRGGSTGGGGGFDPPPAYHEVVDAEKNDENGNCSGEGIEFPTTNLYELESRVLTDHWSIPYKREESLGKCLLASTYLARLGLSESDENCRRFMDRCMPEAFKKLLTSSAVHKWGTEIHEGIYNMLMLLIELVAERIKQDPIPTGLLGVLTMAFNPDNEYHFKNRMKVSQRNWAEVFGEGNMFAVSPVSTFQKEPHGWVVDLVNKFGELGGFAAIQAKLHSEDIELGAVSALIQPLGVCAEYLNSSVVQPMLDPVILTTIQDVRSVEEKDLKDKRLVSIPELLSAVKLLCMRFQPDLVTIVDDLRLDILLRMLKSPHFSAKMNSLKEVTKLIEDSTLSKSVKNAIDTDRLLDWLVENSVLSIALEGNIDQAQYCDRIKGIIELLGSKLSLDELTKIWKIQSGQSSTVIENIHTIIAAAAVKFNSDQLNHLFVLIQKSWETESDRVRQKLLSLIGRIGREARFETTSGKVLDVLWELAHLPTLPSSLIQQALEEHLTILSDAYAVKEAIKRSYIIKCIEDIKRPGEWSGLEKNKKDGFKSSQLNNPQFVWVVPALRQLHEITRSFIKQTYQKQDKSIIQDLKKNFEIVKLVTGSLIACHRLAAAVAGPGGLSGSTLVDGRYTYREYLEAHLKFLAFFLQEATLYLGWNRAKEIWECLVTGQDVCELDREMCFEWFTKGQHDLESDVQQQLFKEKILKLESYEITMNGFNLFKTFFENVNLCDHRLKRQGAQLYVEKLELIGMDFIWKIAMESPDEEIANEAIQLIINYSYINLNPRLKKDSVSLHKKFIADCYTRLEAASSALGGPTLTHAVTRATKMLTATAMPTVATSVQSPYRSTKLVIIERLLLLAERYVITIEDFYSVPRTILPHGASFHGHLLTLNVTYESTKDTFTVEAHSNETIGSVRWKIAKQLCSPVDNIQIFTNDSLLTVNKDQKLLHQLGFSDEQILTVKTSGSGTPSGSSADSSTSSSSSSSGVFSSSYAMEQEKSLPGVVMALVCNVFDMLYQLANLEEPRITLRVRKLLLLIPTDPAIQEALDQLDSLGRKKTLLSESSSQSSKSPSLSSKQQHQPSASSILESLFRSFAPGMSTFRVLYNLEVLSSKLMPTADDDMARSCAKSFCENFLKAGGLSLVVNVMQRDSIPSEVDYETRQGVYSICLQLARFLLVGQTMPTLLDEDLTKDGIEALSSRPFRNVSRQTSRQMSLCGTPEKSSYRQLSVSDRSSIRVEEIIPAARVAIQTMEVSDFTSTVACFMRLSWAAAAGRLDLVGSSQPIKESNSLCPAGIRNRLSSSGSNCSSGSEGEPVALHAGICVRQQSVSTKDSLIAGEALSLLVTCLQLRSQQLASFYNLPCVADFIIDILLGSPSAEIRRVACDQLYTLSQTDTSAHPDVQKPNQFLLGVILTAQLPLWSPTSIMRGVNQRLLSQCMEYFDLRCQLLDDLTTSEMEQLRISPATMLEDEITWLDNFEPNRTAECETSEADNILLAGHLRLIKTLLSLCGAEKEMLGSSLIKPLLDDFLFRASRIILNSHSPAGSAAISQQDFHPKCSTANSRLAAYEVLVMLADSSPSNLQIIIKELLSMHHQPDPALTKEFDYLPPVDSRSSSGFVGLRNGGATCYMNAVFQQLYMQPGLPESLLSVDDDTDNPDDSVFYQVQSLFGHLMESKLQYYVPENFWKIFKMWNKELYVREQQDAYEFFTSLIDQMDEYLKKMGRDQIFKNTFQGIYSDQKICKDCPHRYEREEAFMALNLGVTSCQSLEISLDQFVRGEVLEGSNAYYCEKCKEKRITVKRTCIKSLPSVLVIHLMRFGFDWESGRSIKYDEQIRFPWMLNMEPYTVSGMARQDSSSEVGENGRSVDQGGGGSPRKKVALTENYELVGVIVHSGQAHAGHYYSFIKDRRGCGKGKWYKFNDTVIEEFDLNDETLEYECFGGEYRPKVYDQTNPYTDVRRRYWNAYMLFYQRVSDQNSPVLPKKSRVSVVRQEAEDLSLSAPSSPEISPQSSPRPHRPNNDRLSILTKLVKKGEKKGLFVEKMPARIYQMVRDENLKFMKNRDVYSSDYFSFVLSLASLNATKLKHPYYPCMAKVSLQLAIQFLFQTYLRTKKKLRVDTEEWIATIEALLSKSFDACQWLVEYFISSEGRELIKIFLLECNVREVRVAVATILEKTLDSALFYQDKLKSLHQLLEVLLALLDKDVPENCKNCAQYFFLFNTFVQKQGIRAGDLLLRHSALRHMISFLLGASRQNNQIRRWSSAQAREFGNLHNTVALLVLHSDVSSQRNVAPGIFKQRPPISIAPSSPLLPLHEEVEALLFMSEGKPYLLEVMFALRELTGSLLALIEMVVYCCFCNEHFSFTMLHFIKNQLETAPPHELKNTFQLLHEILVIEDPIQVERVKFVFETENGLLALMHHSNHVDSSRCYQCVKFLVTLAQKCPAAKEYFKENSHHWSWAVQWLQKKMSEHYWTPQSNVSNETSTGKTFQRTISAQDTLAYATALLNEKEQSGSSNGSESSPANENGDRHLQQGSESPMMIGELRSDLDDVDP

Cc1cccc(NC(=O)[C@@H]2CCCN2C(=O)CCl)n1
inactive: [1] -0.349 | [2] -0.038 | [3] -0.45 | [4] -0.327 | [5] -0.61
